Assay outcomes as filed in PubChem BioAssay.
PTAP-TSG101 blk – qHTS Validation Assay for Inhibitors of HIV-1 Budding by Blocking the Interaction of PTAP/TSG101: Sytravon Library Screen | Fluorescence polarization, FITC-PTAP peptide/Tsg101, 20 min | Potency, µM (top dose mostly 115 µM), actives largely listed as inhibitors | 44,000 tested, under 10 active; further: potency means the concentration at half of the fitted maximal effect; 0% is about no effect
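qHTS FP binding, 20 min r.t.: 10 uM Tsg101 domain + 50 nM FITC-PTAP peptide, pH 7.5 HEPES buffer with TCEP and EDTA.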
GALK inh – qHTS Assay for Inhibitors of Human Galactokinase (GALK): NCGC Sytravon Library Screen. P51570. recombinant GALK, Kinase-Glo ATP luminescence, 1 h. Potency, µM (highest dose often 57.5 µM), for the others: top-dose activity, negative = inhibition, actives largely listed as inhibitors. 44,000 tested, under 10 active. AID 1347072, 2019;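 further: plate controls were full GALK reaction for no effect and reaction lacking GALK for full effect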
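5 nM GALK; 35 uM ATP; 100 uM D-galactose; 20 mM HEPES pH 8.0, 5 mM MgCl2, 60 mM NaCl, 1 mM DTT, 0.01% BSA; 1 h RT; Kinase-Glo Plus luminescence.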
B2AR arrestin ag – qHTS assay of beta-arrestin-biased ligands of beta2-adrenergic receptor: NCGC Sytravon Library Screen. Beta-2 adrenergic receptor (Homo sapiens), P07550. HTLA Tango cells, beta-arrestin recruitment, luciferase luminescence, 18 h. Potency, µM (highest dose often 46.1 µM), most hits filed as activators. 44,000 tested, under 10 active. AID 1347077, 2019;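 further: potency means the concentration at half of the fitted maximal effect; 0% = DMSO and full agonism = EC100 isoproterenol or metaproterenol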
Target sequence (P07550 whole entry, looked up): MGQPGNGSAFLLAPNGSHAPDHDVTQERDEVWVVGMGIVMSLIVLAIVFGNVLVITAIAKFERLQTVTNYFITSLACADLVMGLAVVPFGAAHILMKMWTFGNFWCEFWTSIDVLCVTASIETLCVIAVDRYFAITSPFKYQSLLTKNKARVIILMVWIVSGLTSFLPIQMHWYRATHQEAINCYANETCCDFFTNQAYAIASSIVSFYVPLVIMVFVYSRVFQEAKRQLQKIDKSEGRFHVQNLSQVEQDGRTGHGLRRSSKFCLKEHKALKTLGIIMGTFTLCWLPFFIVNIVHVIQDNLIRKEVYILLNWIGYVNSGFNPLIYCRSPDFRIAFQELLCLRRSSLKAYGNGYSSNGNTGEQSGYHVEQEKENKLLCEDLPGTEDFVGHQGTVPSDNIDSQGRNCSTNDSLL
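First, Tango cells carrying beta2-AR and beta-arrestin fusions received compound up to 46 microM. After 18 hr at 37 degrees C, luciferase substrate was added for 15 minutes, then luminescence gave %Activity for curve fitting.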
NTMT1 inh – Primary qHTS for Inhibitors of N-terminal methyltransferase 1 (NTMT1): MTaseGlo Assay; hit rate 2.5% among 59,000; AID 1645870, 2021; N-terminal Xaa-Pro-Lys N-methyltransferase 1 (Homo sapiens), Q9BV86; Potency, µM (highest dose often 114 µM), for inactives: at the highest dose activity change, negative = inhibition, usual class: inhibitors; NTMT1 MTase-Glo SAH luminescence, purified enzyme;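 further: potency means the concentration at half of the fitted maximal effect; plate controls were DMSO vehicle for no effect and no enzyme for full effect; nearly all actives have a fitted effect of over 65% in size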
DRV1 agonist – qHTS for Agonists of Human Resolvin D1 Receptor DRV1; Probable G-protein coupled receptor 32 (Homo sapiens), O75388; CHO-K1 GPR32 beta-arrestin PathHunter luminescence, 90 min; zero percent set by DMSO-only wells; activation, % at 76.9 µM; hit rate 2.5% among 48,000;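 active means activation of at least 60% and not above a set upper limit, about 1 call in 100 departs from these limits; inconclusive means activation of 40% to 60%, or above that upper limit; inactive means activation under 40%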; further: 0% is about no effect
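CHO-K1 cells stably expressing ProLink-tagged GPR32 and Enzyme Activator-tagged beta-arrestin were seeded at 2,500 cells/well overnight, exposed to compounds for 90 min at 37 °C, then read by beta-Gal complementation chemiluminescence after 1 h detection reagent.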
FH mod – Identification of activators of human fumarate hydratase by quantitative high-throughput screening; FH coupled MDH/diaphorase resazurin fluorescence, 15 min; Potency, µM (titrated, usually from 79.9 µM), without a hit: at the highest dose activity change, negative = inhibition, hits mostly inhibitors; hit rate 0.22% among 54,000; further: potency means the concentration at half of the fitted maximal effect; on the % scale 0 is the no-effect control and ±100 the full control effect; the screen sought activators but most active calls are inhibition curves; nearly all actives have a fitted effect of over 45% in size
An asterisk follows results filed as active; i = inactive; ? = inconclusive; nt = not tested or not shown; ! = repeats disagree; [ ] = dose if it differs, or a comment. In the library only some 3.7% were active in any assay of this set; here they are far more common. Unless noted, the call rests on the fitted dose curve; in most records, active means well fitted curve in the direction sought with a large enough effect; inconclusive means small, poorly fitted or top-dose-only effect, or another doubt; inactive means no such curve, though single readings can be large; an effect the other way counts as inactive or inconclusive.

SMILES	PTAP-TSG101 blk	GALK inh	B2AR arrestin ag	NTMT1 inh	DRV1 agonist	FH mod
CCOC(=O)c1ccc(NS(=O)(=O)c2ccc(Br)s2)cc1	i	2.3%	i	?	65.6*	2.3%
O=C(Nc1ccc(Cl)c(S(=O)(=O)N2CCOCC2)c1)c1ccc(S(=O)(=O)N2CCCCC2)cc1	nt	nt	nt	7.0%	nt	nt
O=C(Cn1nnc(-c2ccccc2Cl)n1)Nc1ccc(Br)cc1	i	0.0%	i	0.0%	11.0	-3.0%
CC(=O)N1c2ccc(S(=O)(=O)NCC3CCC(C(=O)Nc4cccc(F)c4)CC3)cc2CC1C (centres undefined)	i	?	i	4.7%	64.2*	-23.0%
O=S(=O)(/N=C/c1c(O)ccc2ccccc12)c1cccs1	nt	nt	nt	?	nt	15.8µM*
Clc1ccc(C(c2ccccc2)c2c[nH]c3ccccc23)s1 (centres undefined)	i	2.5%	i	-1.6%	106.9*	?
COC1CC(=O)C23C(=O)NC(CC(C)C)C2C(C)C(C)=CC3/C=C(\C)CCCC1O (centres undefined)	nt	nt	nt	1.2%[29.8 µM]	nt	9.8%[53.3 µM]
O=C1Nc2ccc(I)cc2/C1=C/c1cc(Br)c(O)c(Br)c1	nt	nt	nt	3.55µM*	-22.8	28.2µM*
O=C(O)C(O[C@@H]1O[C@H](CO[C@@H]2O[C@H](CO)[C@@H](O)[C@H](O)[C@H]2O)[C@@H](O)[C@H](O)[C@H]1O)c1ccccc1 (some centres undefined)	nt	nt	nt	12.1%[29.8 µM]	nt	5.1%[53.3 µM]
CC(=O)OC1C(=O)C2C3OCC4=C3[C@@](C)(CC[C@@H]4O)CC[C@]2(C)[C@H]1C(C)C (some centres undefined)	nt	nt	nt	6.8%[29.8 µM]	nt	-0.7%[53.3 µM]
CC(=O)c1cccc(NC(=O)CN2C(=O)c3cccnc3Sc3ccccc32)c1	i	1.4%	i	-9.2%	-5.6	-20.9%
Cc1ccc(C(C)C)cc2c(C)ccc1-2	nt	nt	nt	23.8%[57.5 µM]	-4.1	0.0%[53.3 µM]
CC(=O)N/N=C/c1ccc([N+](=O)[O-])o1	nt	nt	nt	-19.6%[57.5 µM]	68.0*	-4.0%[53.3 µM]
CC1CCN(S(=O)(=O)c2nnc(NC(=O)c3cccc(Br)c3)s2)CC1	i	2.9%	i	34.5%	72.7*	-6.8%
O=C(Nc1ccc(Cl)c(Cl)c1)Nc1nc(-c2ccncc2)cs1	nt	nt	nt	-21.2%[57.5 µM]	nt	nt
O=C(c1ccc(F)cc1)N1CCC(c2nc3ccccc3s2)CC1	i	-4.8%	i	-3.0%	63.6*	-6.0%
CCc1ccccc1NC(=O)c1ccc2[nH]c(C)c(C)c2c1	i	5.1%	i	-1.6%	7.5	-16.1%
CCCCC(CC)CNC(=O)CCCCCn1c(=O)[nH]c2ccsc2c1=O (centres undefined)	i	5.5%	i	2.8%	79.9*	-10.9%
O=C(NCC(c1cccs1)S(=O)(=O)c1cccs1)c1ccc(Cl)cc1 (centres undefined)	i	-3.2%	i	-3.0%	99.8*	-9.5%
CCc1ccccc1NC(=O)CCCN1C(=O)COc2ccc(C)cc21	i	-2.2%	i	-19.2%	-27.4	-0.8%
COc1ccc(C[C@@H](C)[C@@H](C)Cc2ccc(OC)c(OC)c2)cc1OC	nt	nt	nt	11.4%	nt	-10.3%[53.3 µM]
CCOc1ccc(CNC(=O)c2ccc(Sc3ccc(Cl)cc3)c(NC(C)=O)c2)cc1OC	i	-1.5%	i	89.1µM*	-11.6	?
Cn1nc(-c2ccc(C(=O)Nc3ccc(F)cc3)cc2)c2ccccc2c1=O	i	1.7%	i	?	105.2*	-4.1%
Cc1cccc(NC(=O)c2ccc(-c3ccccc3)s2)c1	i	-0.9%	i	-11.3%	-9.4	8.0%
Cc1ccc(CN2CCC(CNc3ncnc4onc(-c5ccc(F)cc5)c34)CC2)cc1	i	-1.8%	i	79.4µM*	31.5	-19.7%
